± gives the standard deviation of the averaged measurements. Whole data set: some 1,600 compounds, median “mitochondrial oxygen consumption rate normalised to cell number, Z score over the library” near 0.065, cut for the lowest 2% near -2.2. Many of the other results were omitted from the sample, so the lowest values are more common in it than they were.
tested on: FaDu; assay: mitochondrial oxygen consumption rate normalised to cell number, Z score over the library; higher = higher oxygen consumption (negative = OCR reduction); conditions: treatment time 24 h; assay medium: 5 mM galactose, 5 mM pyruvate, 4 mM glutamine; 10 µM
Protocol: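 Primary screen: FaDu cells were incubated 24 h with Pharmakon 1600 / TDI oncology set compounds at 2 or 10 uM. Mitochondrial-specific OCR (basal minus 2 uM antimycin A) was measured on a Seahorse XF96 in assay medium with 5 mM galactose, 5 mM pyruvate and 4 mM glutamine, then corrected for Hoechst cell number and expressed as a Z score […]. Compounds that cut cell number by >66% were excluded. Two repeats.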

Compound | mitochondrial oxygen consumption rate normalised
S=C=NCc1ccccc1 | -4.7 ± 0.66
CN1CCN(C(=O)O[C@H]2c3nccnc3C(=O)N2c2ccc(Cl)cn2)CC1 | -0.823 ± 0.029
CN(C)C(=S)SSC(=S)N(C)C | 0.578 ± 0.018
CC(=O)Oc1ccc(Cl)c2cccnc12 | -3.19 ± 0.57
CCNC1(c2cccs2)CCCCC1=O (stereo unspecified) | -0.924 ± 0.92
CNC(C)C(O)c1ccccc1 (stereo unspecified) | 0.176 ± 0.34
CN(C)C(=O)Oc1cccc([N+](C)(C)C)c1 | 0.321 ± 1.4
C1CCc2nnnn2CC1 | -0.625 ± 0.34
O=c1[nH]c(=O)n(Cl)c(=O)n1Cl | 0.623 ± 1.2
O=c1[nH]c2ccccc2n1C1CCN(CCCC(c2ccc(F)cc2)c2ccc(F)cc2)CC1 | -2.35 ± 0.37
O=c1[nH]c2ccccc2n1CCCN1CCC(n2c(=O)[nH]c3cc(Cl)ccc32)CC1 | -0.0948 ± 0.24
Nc1ccc([As](=O)(O)O)cc1 | 0.928 ± 0.83
N.N.[Cl][Pt][Cl] [Cisplatin] | -0.167 ± 0.0067
N.N.[Cl][Pt][Cl] | 0.355 ± 0.5
COc1cc([C@@H]2c3cc4c(cc3[C@H](O)[C@H]3COC(=O)[C@H]23)OCO4)cc(OC)c1OC | -0.645 ± 0.1
CCC1(CC)C(=O)C=CNC1=O | 0.538 ± 1.2
CC[C@H]1CN2CCc3cc(OC)c(OC)cc3[C@@H]2C[C@@H]1C[C@H]1NCCc2cc(OC)c(OC)cc21 | -5.13 ± 0.2
CCOC(=O)NC(=S)Nc1ccccc1NC(=S)NC(=O)OCC | -0.249 ± 0.0062
NCc1cccnc1 | 0.0684 ± 1.5
CC(=O)NC1CCSC1=O (stereo unspecified) | 0.219 ± 0.66
COC(C)(C)CCC[C@H](C)C/C=C/C(C)=C/C(=O)OC(C)C | 0.396 ± 0.11

— the supplement of paper PMC4962491
